Only a selection was taken, and hits are over-represented in it overall.
CHX counter: Cycloheximide Counterscreen for Small Molecule Inhibitors of Shiga Toxin. max response, %. cell reporter, cycloheximide protein synthesis inhibition counterscreen. 300,000 compounds, 12% hits. AID 2314, 2010; in the data active means max response mostly above about 13%, no sharp cut-off; inactive means mostly below about 14%; further: read at 38.3 µM for the half of the compounds with a filed dose; 0% is about no effect
Shiga toxin inh: A qHTS for Small Molecule Inhibitors of Shiga Toxin; Vero cells, Shiga toxin protein synthesis inhibition reporter; inhibition, % at 38.7 µM; 290,000 compounds, 9.2% hits; AID 2315, 2010; in the data active means inhibition mostly above about 28%, no sharp cut-off; inactive means mostly below about 43%; further: 0% is about no effect
AmpC inh detg: qHTS Inhibitors of AmpC Beta-Lactamase (assay with detergent); P00811; AmpC hydrolysis of nitrocefin, absorbance 480 nm, 0.01% Triton; Potency, µM (doses to about 114 µM), inactives show top-dose activity change, negative = inhibition, actives largely listed as inhibitors; 370,000 compounds, 0.041% hits; AID 485294, 2010;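 further: potency means the concentration at half of the fitted maximal effect; 0% = no-compound wells and -100% = no-enzyme wells; nearly all actives have a fitted effect of over 25% in size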
Target sequence (P00811 whole entry, looked up): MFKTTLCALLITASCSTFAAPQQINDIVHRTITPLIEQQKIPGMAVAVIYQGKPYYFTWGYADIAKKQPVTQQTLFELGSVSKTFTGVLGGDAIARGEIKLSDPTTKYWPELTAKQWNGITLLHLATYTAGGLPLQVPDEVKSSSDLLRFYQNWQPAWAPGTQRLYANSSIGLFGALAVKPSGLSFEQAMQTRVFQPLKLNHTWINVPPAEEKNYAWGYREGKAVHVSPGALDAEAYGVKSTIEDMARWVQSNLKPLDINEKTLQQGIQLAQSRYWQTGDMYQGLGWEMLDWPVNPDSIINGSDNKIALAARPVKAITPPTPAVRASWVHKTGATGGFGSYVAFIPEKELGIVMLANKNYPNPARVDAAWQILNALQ
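AmpC (5.3 nM in the dispensed reagent) in 20 mM phosphate pH 7.0 with 0.01% (detergent screen) or 0.0001% Triton X-100 was preincubated with compounds for 15 min at room temperature. Nitrocefin was then added from an 800 uM solution, and hydrolysis was followed at 480 nm.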
AmpC inh no detg: qHTS Inhibitors of AmpC Beta-Lactamase (assay without detergent) | P00811 | 330,000 compounds, 0.52% hits | Potency, µM (titrated, usually from 57.1 µM), without a hit: at the highest dose activity change, negative = inhibition, hits mostly inhibitors | AmpC nitrocefin hydrolysis, absorbance 480 nm, 0.0001% Triton;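 further: potency means the concentration at half of the fitted maximal effect; plate controls were no compound for no effect and no enzyme for full effect; nearly all actives have a fitted effect of over 20% in size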
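20 mM phosphate pH 7.0 + 0.01% (detergent screen) or 0.0001% Triton X-100; 5.3 nM AmpC reagent; cpd preinc 15 min RT; nitrocefin (800 uM stock) to start; A480 q20 s × 4 min; Activity was normalised to no-enzyme and no-compound control wells.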
NS1 function inh: qHTS Assay for Inhibitors of Influenza NS1 Protein Function. Potency, µM (top dose mostly 46.1 µM), for the others: at the highest dose activity, positive = more growth. 270,000 compounds, 0.4% hits; calls by dose curve; further: potency means the concentration at half of the fitted maximal effect; actives are rising curves; nearly all actives have a fitted effect of over 50% in size
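OD600 was taken as the measure of yeast growth restored by compound in an NS1-expressing S. cerevisiae strain. Cells had been washed out of glucose medium and diluted 1:100 into galactose -URA medium, pH 6.0.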
Flu NS1 inh: Assay for Inhibitors of Influenza NS1 Protein Function: Hit Validation; shares compounds with NS1 function inh; influenza NS1 function cell assay, 15-point titration; activity change, negative = inhibition, % at 32.9 µM; 1,400 tested, under 10 active; AID 492980, 2010; calls by dose curve; further: 0% is about no effect
PR8 titer: Assay for Inhibitors of Influenza NS1 Protein Function: Influenza virus replication assay in MDCK cells infected with virus A/PR/8/34. shares compounds with NS1 function inh. MDCK infected influenza A/PR/8/34, virus titer TCID50; hits give low values. virus titer (log TCID50), log10 TCID50 at 5 µM. 95 compounds, 30% hits; call rule not given here
Starred values were filed as active, the others as inactive; ? = inconclusive; / = not tested or not shown. Unless noted, the call rests on the fitted dose curve; in most records, active means well fitted curve in the direction sought with a large enough effect; inconclusive means small, poorly fitted or top-dose-only effect, or another doubt; inactive means no such curve, though single readings can be large; an effect the other way counts as inactive or inconclusive.

SMILES | CHX counter | Shiga toxin inh | AmpC inh detg | AmpC inh no detg | NS1 function inh | Flu NS1 inh | others
CCCc1cc(=O)[nH]c(SCC(=O)CSc2nc(CCC)cc(=O)[nH]2)n1 | -2.9 | 19.2 | ? | -19.1% | 8.91µM* | 30.3
CCOc1ccc(S(=O)(=O)Nc2ccccn2)c2ccccc12 | -3.9 | -12.7 | -10.4% | -3.5% | 1.12µM* | -12.5
Cc1ccc(C)c(N2CCN(S(=O)(=O)c3cc(Br)cc4c3N(C(=O)C3CC3)CC4)CC2)c1 | / | / | 3.6% | / | / | /
COc1cccc(-n2c(SCC(N)=O)nnc2-c2ccco2)c1 | 0.3 | -9.9 | -1.9% | 3.4% | 0.1% | /
Cc1ccc(/C=C2\SC(N3CCN(C(c4ccccc4)c4ccccc4)CC3)=NC2=O)o1 | 4.1 | -10.0 | -5.2% | -10.6% | 11.2µM* | ?
CCS(=O)(=O)Nc1cccc(C2=NN(S(=O)(=O)c3ccccc3)C(c3cccs3)C2)c1 (stereo unspecified) | -1.1 | -8.7 | 5.6% | -12.1% | 10µM* | 17.3
Cc1ccc(S(=O)(=O)N2CCC(=O)N(C(COCc3ccc(Cl)cc3Cl)Cc3ccccc3)CC2)cc1 (stereo unspecified) | -1.9 | 7.4 | -4.8% | 2.4% | ? | -3.7 | PR8 titer=7.5*
COc1ccc(C(=S)N2CCC(C(N)=O)CC2)cc1Br | -0.5 | -7.1 | 0.7% | -15.7% | -1.7% | /
Cc1cccc(NC(=O)c2cc(NC(=O)c3ccccc3)ccc2N2CCCCC2)c1 | -5.2 | -2.7 | -11.6% | 1.3% | ? | 2.3 | PR8 titer=8.5
COc1ccc(OC)c(/C=N/Nc2nc(C)cc(=O)[nH]2)c1 | 4.6 | 9.8 | -3.1% | -9.2% | -1.1% | /
Cc1cccc(OCc2nc(C#N)c(NCc3ccccc3Cl)o2)c1 | / | / | 30.4% | / | / | /
CNS(=O)(=O)c1ccc(C)cc1 | -2.9 | -12.8 | -10.1% | -31.5% | ? | 13.5
CC(C)(C)C(=O)Nc1nnc(CC(=O)NCc2ccccc2)s1 | -4.4 | -18.0 | -0.7% | -8.3% | 1.0% | /
COc1ccc(C(O)P(=O)(OCC(C)C)c2ccc(N(C)C)cc2)c(OC)c1 (stereo unspecified) | -3.3 | -16.7 | 0.5% | 78.7% | 2.7% | /
Cc1ccc([N+](=O)[O-])cc1 | / | / | 2.6% | -12.0% | / | /
Cc1ccc(OC(=O)c2ccc(Cl)c([N+](=O)[O-])c2)cn1 | -3.4 | -1.6 | 2.5% | -16.5% | -33.4% | /
Brc1ccc(-c2nc(-c3ccncc3)no2)cc1 | 7.0 | 25.0 | -2.5% | -21.0% | 2.0% | /
CC1CCCCC1NC(=O)CN1C(=O)c2ccccc2S1(=O)=O (stereo unspecified) | 10.3 | 19.1 | -1.4% | -0.8% | 1.0% | /
CC(C)c1ccc(C2=CC(c3ccc(C(C)C)cc3)n3nnnc3N2)cc1 (stereo unspecified) | / | / | 7.6% | / | / | /
O=C(N/N=C/C=C\c1ccccc1[N+](=O)[O-])c1cc(-c2ccccc2)nc2ccccc12 | 1.1 | 17.4 | -4.5% | -24.0% | 7.08µM* | 10.8
CC(/C=C/c1ccc(N(C)C)cc1)=N/N=C1/NC(=O)CC(C(=O)Nc2ccc(Cl)cc2)S1 (stereo unspecified) | 47.9* | 59.6* | -8.9% | -30.6% | 10µM* | -14.1
Cc1ccc(S(=O)(=O)N(C)C)cc1-n1c(SCC(=O)Nc2ccccc2)nc2ccccc2c1=O | -2.6 | -4.8 | -6.3% | 20.3% | ? | /
Cc1cc(-c2ccc(Cl)cc2)n2nc(C)cc2n1 | -2.2 | -5.7 | ? | 9.2% | -3.0% | /
Cc1ccc(-c2csc(NC(=O)c3cccc([N+](=O)[O-])c3)n2)cc1 | -3.0 | -2.4 | -5.0% | -14.9% | 5.01µM* | 1.5
CC(/C=C/c1ccc(N(C)C)cc1)=N\N=C1\NC(=O)CC(C(=O)Nc2ccccc2)S1 (stereo unspecified) | 49.3* | 63.2* | 0.7% | -8.0% | 7.94µM* | -12.8
SMILES | CHX counter | Shiga toxin inh | AmpC inh detg | AmpC inh no detg | NS1 function inh | Flu NS1 inh | others
CN(C)c1ccc(/C=N/NC(=O)c2ccc(CN3C(=O)c4cccc5cccc3c45)cc2)cc1 | 8.1 | 22.5 | -8.8% | -12.6% | 4.47µM* | 5.5
COc1ccc2nc(C(F)(F)C(F)(F)F)c(C#N)c(N)c2c1 | -1.3 | 11.5 | -0.5% | -7.3% | 7.94µM* | 16.4
O=C(Nc1ccc(O)cc1)C1CC=CCC1 (stereo unspecified) | 2.3 | 23.5 | 0.1% | -27.7% | 12.6µM* | 8.7
CCOc1ccc(OCCCC(=O)ON=C(N)c2ccccc2Cl)cc1 | / | / | -4.0% | -14.0% | / | /
O=C(Nc1ccc(Cl)cc1)c1cc(S(=O)(=O)NC2CCCCCC2)ccc1F | / | / | 8.5% | / | / | /
CC1CCC(C(C)C)C(OC(=O)CSc2nc(N)cc(=O)[nH]2)C1 (stereo unspecified) | 7.6 | -13.9 | -8.1% | -32.8% | 8.91µM* | 3.2
COc1ccc(CNCc2ccncc2)c(OC)c1 | -2.4 | -20.8 | -15.0% | -7.8% | 25.8% | /
CCOC(=O)CSc1nc2ccc(N3CCOCC3)cc2c(=O)n1Cc1ccc2c(c1)OCO2 | 12.5 | 24.9 | -1.6% | -0.2% | ? | -25.6
Cc1cccc(NC(=O)CSc2nnc([C@@H](N)Cc3c[nH]c4ccccc34)o2)c1C | -2.5 | 1.3 | -6.9% | 88.6% | 11.2µM* | 15.3
COc1ccc(-c2cc3nc(-c4ccccc4)cc(C(F)(F)F)n3n2)cc1 | / | / | 5.6% | / | / | /
Cc1ccccc1NC(=O)Cn1nc(-c2ccccc2)nc(Cc2ccccc2)c1=O | / | / | -3.5% | / | / | /
CC(C)(C)C(=O)Nc1ccc(C(=O)Nc2cccc(Oc3ccc(C(=O)O)c(C(=O)O)c3)c2)cc1 | -3.0 | -16.9 | -4.9% | -22.4% | 11.2µM* | 29.4
COc1cccc(/C=C/C(=O)Oc2ccc(C(=O)c3ccc(F)cc3)cc2)c1 | -6.6 | -8.5 | 7.7% | -16.6% | -1.8% | /
Cc1cccc(NC(=O)C2CCCN(c3nc(C)cc(C)n3)C2)c1 (stereo unspecified) | 3.1 | 24.5 | -7.3% | 8.8% | 8.91µM* | 1.3
Cc1cc(C)cc(NC(=O)Cn2c(C(F)(F)F)nc3ccccc32)c1 | / | / | 3.2% | / | / | /
CCCS(=O)(=O)N1CCCC(C(=O)N2CCCCC2)C1 (stereo unspecified) | -4.4 | -18.3 | -0.5% | -23.6% | 2.5% | /
CCOC(=O)CN(C(=O)CSc1nnc(CNc2ccc(F)cc2)n1C)c1ccccc1 | -1.5 | 8.6 | ? | 39.1% | -2.6% | /
